# D3 antag: D3 dopamine receptor (human) antagonism; P35462; 360,000 compounds, 2.5% hits; D3R cells, DiscoveRx beta-arrestin luminescence, antagonist mode; stronger effect = lower value; AID 652054; max response, negative = inhibition, %; in the data active = max response below about -50%; inconclusive = no clear call, values can overlap the other calls; also: % is scaled to controls: 0 for no effect and ±100 for the full control effect
#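 Cells expressing the human receptor were seeded at 1500 cells/well, incubated overnight at 37 degrees C in 5% CO2, then exposed to library compounds with dopamine controls for 90 minutes at 37 degrees C before luminescent detection.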
# D1 potentiator: potentiators of human D1 dopamine receptor. potentiation, % at 10 µM. 360,000 compounds, 0.036% hits. HEK293 TREx D1 cells, calcium flux, dopamine EC20 potentiation. AID 504651. P21728; in the data active = potentiation above about 30%; also: 0% is about no effect
# Target sequence (P21728 whole entry, looked up): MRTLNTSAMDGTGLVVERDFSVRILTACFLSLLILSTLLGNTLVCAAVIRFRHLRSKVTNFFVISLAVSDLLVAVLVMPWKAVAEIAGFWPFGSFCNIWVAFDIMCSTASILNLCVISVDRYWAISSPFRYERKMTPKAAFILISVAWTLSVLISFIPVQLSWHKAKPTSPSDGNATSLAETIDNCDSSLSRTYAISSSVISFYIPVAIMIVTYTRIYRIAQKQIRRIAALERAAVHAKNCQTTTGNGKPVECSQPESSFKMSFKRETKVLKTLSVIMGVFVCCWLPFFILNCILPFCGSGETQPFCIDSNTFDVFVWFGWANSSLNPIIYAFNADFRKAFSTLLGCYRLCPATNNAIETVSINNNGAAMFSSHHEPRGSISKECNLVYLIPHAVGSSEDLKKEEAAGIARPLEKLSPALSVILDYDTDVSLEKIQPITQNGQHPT
# DRD3 agonist: D3 dopamine receptor (human) agonism | D3R DiscoveRx beta-arrestin cells, luminescence, 90 min | max activation, % | 410,000 compounds, 0.58% hits; in the data active = max activation above about 30%; also: 0% is about no effect
#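 Cells at 1500/well, incubated overnight, then treated with pinned compounds (dopamine as control) for 90 min at 37 degrees C. DiscoveRx reagent added for 30 - 60 minutes at room temperature; luminescence read.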
# D1 antagonist: blocks dopamine activation of the human D1 receptor | P21728 | AID 504652 | activity change, negative = inhibition, % at 10 µM | HEK293 TREx D1 cells, calcium flux, dopamine EC80; stronger effect = lower value | 360,000 compounds, 3.2% hits; in the data active = activity change below about -30%; also: % is scaled to controls: 0 for no effect and ±100 for the full control effect
#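 Compound effects on dopamine-evoked calcium signalling were measured in tetracycline-induced HEK293 Trex D1 cells. Dopamine at EC80 followed a 180 s compound pre-read, and fluorescence was tracked kinetically for 180 s more.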
# D1 agonist: activates the human D1 dopamine receptor; P21728; HEK293 T-REx D1 cells, calcium flux, agonist mode; activation, % at 2 µM; 360,000 compounds, 1% hits; AID 504660; in the data active = activation above about 30%; also: 0% is about no effect
#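 Tetracycline-induced HEK293 TREx D1 cells, force-coupled to calcium signalling, were dye-loaded with a no-wash calcium kit. Compound was pin-added after a 10 s baseline. Fluorescence was read kinetically at 1 cycle/s for 180 s, with calcium rises flagged as agonism.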
# An asterisk follows results filed as active; ? = inconclusive; nt = no result given. Most compounds without a hit are left out; they make up all but 6.1% or so of the library.
SMILES,D3 antag,D1 potentiator,DRD3 agonist,D1 antagonist,D1 agonist
OC(COc1ccccc1)CN1CCC(Cc2ccccc2)CC1 (configuration not stated),-75*,-9,-35,17,16
C=C(C)COc1ccc(-c2[nH]ncc2Oc2cccc(OC)c2)c(O)c1,-56*,-4,1,-39*,5
CCOC(=O)N1CCC(NC(=O)C2CCCN(Cc3nc(-c4ccc(CC)cc4)oc3C)C2)CC1 (configuration not stated),-2,-5,1,-34*,37*
N#C/C(=C/c1ccc(N2CCOCC2)o1)c1ccc(Cl)cc1,-105*,-1,-17,9,4
Cc1c(N2C(=O)/C(=C\c3ccc(N(C)C)cc3)N(C)C2=S)c(=O)n(-c2ccccc2)n1C,-12,0,-4,7,38*
CCS(=O)(=O)NCCc1sc2nc(-c3ccc(OC)cc3)nn2c1C,nt,-1,4,nt,5
Fc1ccc2c(c1)-c1nc(-c3ccccc3)cc(-c3ccccc3)c1CO2,nt,3,-4,3,-1
C=CCc1cc(C)ccc1OCC(O)CN1CCN(c2ccccc2)CC1 (configuration not stated),-24,-8,75*,-19,2
COC(=O)CN(c1ccccc1C)S(C)(=O)=O,15,-4,4,-38*,1
CCNC(=S)Nc1ccc(Cl)c(C(F)(F)F)c1,-14,-6,-4,-32*,20
CCCCCCNC(=O)c1cn(CC)c2cc(N3CCN(C)CC3)c(F)cc2c1=O,-25,-13,-6,-50*,87*
COc1ccc(N(CC(=O)N2CCN(Cc3ccc4c(c3)OCO4)CC2)S(=O)(=O)c2ccc(F)cc2)cc1,-51*,0,-18,3,1
CCCN(CCC)c1nc(N)nc(-c2cc(Cl)ccc2OC)n1,7,-12,4,-75*,2
Cc1cccc2cc3c(N)c(C(=O)N4CCOCC4)sc3nc12,-21,0,-9,-11,49*
COc1ccc(CN2CCCC(C(=O)N3CCCC3)C2)c(OC)c1OC (configuration not stated),-21,nt,-19,nt,nt
Cc1ccc(/C=C2\SC(=S)N(/N=C/c3cc([N+](=O)[O-])ccc3O)C2=O)o1,-75*,-4,-4,-1,9
COc1cc(-c2noc(-c3nnn(-c4ccc(Cl)cc4)c3C)n2)cc(OC)c1OC,nt,0,5,-33*,2
COc1ccc(-c2cc(C(C)=O)c(C)n2CCC(=O)Nc2cccc(C)c2C)cc1,nt,-6,-1,20,0
CC1Oc2ccccc2C=C1/C=N/NC(=O)c1ccccc1 (configuration not stated),4,-9,11,-8,0
CC(C)N(Cc1nc2ccccc2[nH]1)C(C)C,0,-2,-9,-34*,0
COC(=O)c1c(SC)nc2ccccc2c1OCc1ccccc1C,nt,0,32*,29,12
Cc1cc(CNC(=O)C2CCC(=O)N(CCc3cccc(F)c3)C2)nn1C (configuration not stated),-4,-1,-4,1,2
CCCCCCC1CC(CSC(=N)N)OC1=O (configuration not stated),-59*,-3,-2,21,3
O=C(c1ccc(F)cc1)c1ccc(CN2C(=O)c3ccccc3C2=O)o1,1,-4,-3,-5,3
O=C(COc1ccc(Br)cc1)Nc1ccc(C(=O)OC2CCCCC2)cc1,nt,0,-2,-16,1
SMILES,D3 antag,D1 potentiator,DRD3 agonist,D1 antagonist,D1 agonist
COc1ccc(Nc2cc(C(=O)NCCCN(C)Cc3ccccc3)c3ccccc3n2)cc1,nt,-4,-19,-46*,43*
Cc1ccc(SCCNC(=S)Nc2cc(C)cc(C)c2)cc1,41,-3,-8,-11,1
CCN(CC)CCCNC(=O)CC1Sc2ccccc2NC1=O (configuration not stated),-51*,-4,-1,-12,2
Cc1ccc(Nc2nc(-c3ccc(O)c(O)c3)cs2)nc1,-4,-2,2,6,3
Cc1ccccc1C(=O)/C(C#N)=N/Nc1c(C)n(C)n(-c2ccccc2)c1=O,?,-4,-15,5,4
O=C(NCc1ccncc1)C1CCN(S(=O)(=O)c2cccc(C(F)(F)F)c2)CC1,-9,-5,2,1,1
COc1ccccc1N1CCN(C(=O)CSc2nnc(NC(=O)C3CCC3)s2)CC1,-3,-2,-3,6,1
CCOC(=O)c1nn(-c2ccccc2)c(=O)cc1OCC(=O)Nc1cc(C)ccc1OC,11,6,-15,-4,2
CC1CN(CC(=O)N2CCc3[nH]c4ccccc4c3C2)CC(C)O1 (configuration not stated),?,2,-2,-44*,2
Cc1cc(N2CCN(C3CCCCC3)CC2)nc2cccc(O)c12,-84*,-6,-10,4,1
CCCCOc1ccc(C2c3c(oc4ccccc4c3=O)C(=O)N2c2nc(C)c(C(=O)OCC)s2)cc1OC (configuration not stated),nt,-2,4,-31*,0
CCn1cc(/C=C(\NC(=O)c2ccc(C)cc2)C(=O)NCCCn2ccnc2)c2ccccc21,nt,-1,-14,5,0
CC(C)Cc1ccc(C(C)C(=O)Nc2ccc(O)cc2)cc1 (configuration not stated),-3,5,3,-68*,83*
COc1ccc(-c2cc(CCCC(=O)NCCc3ccc(OC)cc3OC)no2)cc1,33,-8,16,-44*,21
O=C(CCn1c(=O)[nH]c2ccccc2c1=O)N1CCN(c2ccc(Cl)cc2)CC1,-17,-4,1,-32*,6
CCn1cc(C(=O)O)c(=O)c2cc(F)c(N3CCNCC3)cc21,nt,-5,-5,-48*,-1
CC(CCc1ccc(O)cc1)NCCC(c1ccccc1)c1ccccc1 (configuration not stated),?,-11,2,-28,87*
Cc1cccc(CCNC(=O)c2nn(C)c3c2CSc2ccccc2-3)c1,nt,3,3,11,0
COc1ccccc1CNc1nc2c(S(=O)(=O)c3ccc(C)c(C)c3)nnn2c2ccc(Cl)cc12,nt,-5,2,14,1
N#Cc1ccc(C(=O)Nc2ccc(Cl)c(-c3nc4cc(Cl)ccc4o3)c2)c(F)c1,nt,-4,-1,22,3
COc1ccc2[nH]c(=O)c(CN(c3ccccc3OC)S(=O)(=O)c3ccccc3)cc2c1,51,-2,-4,-3,1

# Bioassay records deposited in PubChem BioAssay by National Center for Advancing Translational Sciences (NCATS).
